Experimental data: PubChem BioAssay (NCI)
About 83,000 compounds went through this panel and 20% of them were active in at least one assay; those are over-represented in the sample as a whole.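 The test compound was applied at a single concentration to cells in 96-well plates for 48 hours, and percent growth was recorded.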 Values without a mark were called inactive. The source made the active and inactive calls. How the source made its calls: active means growth percent below 10; inactive means the rest.

Each compound was assayed on OVCAR-5 ovarian (assay: NCI-60 one-dose screen, 48 h (100 = growth as untreated, 0 = no growth, -100 = all killed)). Conditions: 10 µM.

SMILES | growth
NC(CSC(c1ccccc1)(c1ccccc1)c1cccc2ccccc12)C(=O)O (stereo not given) | 101%
CC(=O)[C@H]1CC[C@]2(C)[C@@H]1CC[C@@H]1[C@@]3(C)CC(CCC#N)(CCC#N)C(=O)C(C)(C)[C@@H]3CC[C@]12C | 88.5%
NC1=NC(c2ccc(Cl)cc2)C2=C(N1)/C(=C/c1ccc(Cl)cc1)CCC2 (stereo not given) | 112%
C/C(=N\O)c1ccc(NC(=O)CSc2nnc(-c3ccccc3)n2-c2ccccc2)cc1 | 86.2%
NC1=CC(=O)C(=O)c2cccnc21 | 101%
C[n+]1c2ccccc2nc2ccccc21 | 42.1%
COc1cc(-c2nn(-c3ccc(NC(=O)NCCNS(=O)(=O)c4ccc(F)cc4)cc3)cc2-c2ccncc2)ccc1Cl | 27.1%
O=C(CSc1nccc(Nc2cccc3ccccc23)n1)c1ccc(Cl)cc1 | 87.4%
CCCCCCCCCCOC(c1ccccc1)c1ccccc1 | 88.7%
O=C1/C=C/[C@@H](O)[C@@H]2C[C@@H](O)C[C@H]2/C=C/CCC[C@H](CCc2ccc(C(F)(F)F)cc2)O1 | 13.6%
O=C(O)c1cn(C2CC2)c2cc(N3CCN(C(=O)c4cc(-c5ccc(Cl)cc5)nc5ccccc45)CC3)c(F)cc2c1=O | 98.2%
CN(C)CCC1(c2ccccc2)CCN(C)C1=O (stereo not given) | 107%
COc1ccc(Nc2cnc3cc(NS(=O)(=O)c4ccc(C)cc4)ccc3n2)cc1 | 95.9%
COc1cc(-c2nn(-c3cccc(NC(=O)CCNc4ccc(N5CCOCC5)cc4)c3)cc2-c2ccncc2)ccc1Cl | 49%
COc1cccc(-c2nc3sccn3c2-c2cccc(S(C)(=O)=O)c2)c1 | 96.3%
COc1cc(CNC(=O)C2CSC3(C)c4ccccc4C(=O)N23)cc(OC)c1OC (stereo not given) | 102%
COc1cc2cc(Oc3ccc(NC(=O)c4ccc(Cl)c(C(F)(F)F)c4)cc3)c(C)nc2cc1OC | 51.3%
CN(C)CCCSc1ccccc1NC1=C(Cl)C(=O)C(Nc2ccccc2SCCCN(C)C)=C(Cl)C1=O | 33.4%
COc1ccc(-c2cc(-c3ccc(Cl)cc3)nc(SCCCCCCC(=O)NO)n2)cc1OC | 56.2%
O=C(NCCNC(=O)c1ccc(F)cc1)Nc1ccc(-n2cc(-c3ccncc3)c(-c3ccc(Cl)c(O)c3)n2)cc1 | 27.8%

SMILES | growth
Cc1ccc(Cl)cc1NC(=O)CCl | 136%
Nc1ncc(-c2cnn(C3CCNCC3)c2)cc1-c1nc2ccccc2o1 | 34.6%
O=C(CCCSc1nc(-c2ccccc2)cc(-c2ccc(Cl)cc2)n1)NO | 9.63% (active)
COc1ccc2nc3cc(Cl)ccc3c(Nc3cc(CN4CCCC4)c(O)c(CN4CCCC4)c3)c2n1 | 6.64% (active)
CN(C)CCOc1cccc(-c2nc3sccn3c2-c2ccnc(S(C)(=O)=O)n2)c1 | 97.3%
Cc1ccc(C(=O)C2C(=O)C3CCC2C3)cc1 (stereo not given) | 99%
COc1cc(-c2csc(NC(=O)Nc3cc(C(F)(F)F)cc(C(F)(F)F)c3)n2)cc(OC)c1OC | 30.4%
O=C(CNc1nnc(-c2cccnc2SCc2ccccc2)s1)Nc1nc(Cl)cc(Cl)n1 | 109%
O=C(O)c1ccc(-n2cc(CNc3ccc(Oc4ccccc4)cc3)c(-c3ccccc3)n2)cc1 | 98.9%
C/C=C/C1=CN2C(=O)c3cc(OC4OC(C)C(NC)C(C)(O)C4O)c(C)c(O)c3N=C[C@@H]2C1 (stereo not given in full) | -1.31% (active)
COc1ccc(/C(C#N)=C/c2ccccc2OC)cc1 | 55.5%
O=S(=O)(O)c1ccc(Cl)cc1 | 103%
N#CCc1csc(Cc2ccccc2)n1 | 110%
O=C(/C=C/C=C/c1c(C2CC2)nc2ccccc2c1-c1ccc(F)cc1)c1cccs1 | 1.66% (active)
N#CC1=C(N)Oc2cc(N)ccc2C1c1cccnc1 (stereo not given) | 103%
O=C(Cn1cc(CO)nn1)Nc1nc2ccccc2s1 | 101%
CCn1c(SCCc2ccccc2)nnc1-c1nn(-c2ccc(Cl)cc2Cl)c(-c2ccc(Cl)cc2)c1C | 81.7%
Cc1cc(C(C#N)c2ccc(Cl)cc2)c(Cl)cc1NC(=O)c1cc(I)cc(I)c1O (stereo not given) | 87.8%
Cn1cnc([N+](=O)[O-])c1/C=C1\Oc2ccc(Br)cc2C1=O | 105%
Cc1cc(Cl)ccc1Nc1nc(C(F)(F)F)ccc1C(=O)N/N=C/c1c(Cl)cccc1Cl | 24.8%

The compounds below were run on OVCAR-4 ovarian in the same assay as above. Conditions: 10 µM.

SMILES | growth
NC(CSC(c1ccccc1)(c1ccccc1)c1cccc2ccccc12)C(=O)O (stereo not given) | 95.4%
CC(=O)[C@H]1CC[C@]2(C)[C@@H]1CC[C@@H]1[C@@]3(C)CC(CCC#N)(CCC#N)C(=O)C(C)(C)[C@@H]3CC[C@]12C | 87.2%
NC1=NC(c2ccc(Cl)cc2)C2=C(N1)/C(=C/c1ccc(Cl)cc1)CCC2 (stereo not given) | 76.1%
C/C(=N\O)c1ccc(NC(=O)CSc2nnc(-c3ccccc3)n2-c2ccccc2)cc1 | 87.3%
NC1=CC(=O)C(=O)c2cccnc21 | 91.8%
C[n+]1c2ccccc2nc2ccccc21 | 21.9%
COc1cc(-c2nn(-c3ccc(NC(=O)NCCNS(=O)(=O)c4ccc(F)cc4)cc3)cc2-c2ccncc2)ccc1Cl | 41.8%
O=C(CSc1nccc(Nc2cccc3ccccc23)n1)c1ccc(Cl)cc1 | 98.7%
CCCCCCCCCCOC(c1ccccc1)c1ccccc1 | 99.8%
O=C1/C=C/[C@@H](O)[C@@H]2C[C@@H](O)C[C@H]2/C=C/CCC[C@H](CCc2ccc(C(F)(F)F)cc2)O1 | 9.39% (active)
O=C(O)c1cn(C2CC2)c2cc(N3CCN(C(=O)c4cc(-c5ccc(Cl)cc5)nc5ccccc45)CC3)c(F)cc2c1=O | 98.6%
CN(C)CCC1(c2ccccc2)CCN(C)C1=O (stereo not given) | 113%
COc1ccc(Nc2cnc3cc(NS(=O)(=O)c4ccc(C)cc4)ccc3n2)cc1 | 86.5%
COc1cc(-c2nn(-c3cccc(NC(=O)CCNc4ccc(N5CCOCC5)cc4)c3)cc2-c2ccncc2)ccc1Cl | 26%
COc1cccc(-c2nc3sccn3c2-c2cccc(S(C)(=O)=O)c2)c1 | 107%
COc1cc(CNC(=O)C2CSC3(C)c4ccccc4C(=O)N23)cc(OC)c1OC (stereo not given) | 97%
COc1cc2cc(Oc3ccc(NC(=O)c4ccc(Cl)c(C(F)(F)F)c4)cc3)c(C)nc2cc1OC | 42.4%
CN(C)CCCSc1ccccc1NC1=C(Cl)C(=O)C(Nc2ccccc2SCCCN(C)C)=C(Cl)C1=O | -95.3% (active)
COc1ccc(-c2cc(-c3ccc(Cl)cc3)nc(SCCCCCCC(=O)NO)n2)cc1OC | 70.5%
O=C(NCCNC(=O)c1ccc(F)cc1)Nc1ccc(-n2cc(-c3ccncc3)c(-c3ccc(Cl)c(O)c3)n2)cc1 | 37.1%

SMILES | growth
Cc1ccc(Cl)cc1NC(=O)CCl | 76.9%
Nc1ncc(-c2cnn(C3CCNCC3)c2)cc1-c1nc2ccccc2o1 | 35.8%
O=C(CCCSc1nc(-c2ccccc2)cc(-c2ccc(Cl)cc2)n1)NO | 22.3%
COc1ccc2nc3cc(Cl)ccc3c(Nc3cc(CN4CCCC4)c(O)c(CN4CCCC4)c3)c2n1 | -16.3% (active)
CN(C)CCOc1cccc(-c2nc3sccn3c2-c2ccnc(S(C)(=O)=O)n2)c1 | 75.8%
Cc1ccc(C(=O)C2C(=O)C3CCC2C3)cc1 (stereo not given) | 102%
COc1cc(-c2csc(NC(=O)Nc3cc(C(F)(F)F)cc(C(F)(F)F)c3)n2)cc(OC)c1OC | 21.1%
O=C(CNc1nnc(-c2cccnc2SCc2ccccc2)s1)Nc1nc(Cl)cc(Cl)n1 | 103%
O=C(O)c1ccc(-n2cc(CNc3ccc(Oc4ccccc4)cc3)c(-c3ccccc3)n2)cc1 | 81.4%
C/C=C/C1=CN2C(=O)c3cc(OC4OC(C)C(NC)C(C)(O)C4O)c(C)c(O)c3N=C[C@@H]2C1 (stereo not given in full) | 6.69% (active)
COc1ccc(/C(C#N)=C/c2ccccc2OC)cc1 | 89.9%
O=S(=O)(O)c1ccc(Cl)cc1 | 114%
N#CCc1csc(Cc2ccccc2)n1 | 121%
O=C(/C=C/C=C/c1c(C2CC2)nc2ccccc2c1-c1ccc(F)cc1)c1cccs1 | 24%
N#CC1=C(N)Oc2cc(N)ccc2C1c1cccnc1 (stereo not given) | 80.3%
O=C(Cn1cc(CO)nn1)Nc1nc2ccccc2s1 | 108%
CCn1c(SCCc2ccccc2)nnc1-c1nn(-c2ccc(Cl)cc2Cl)c(-c2ccc(Cl)cc2)c1C | 75.6%
Cc1cc(C(C#N)c2ccc(Cl)cc2)c(Cl)cc1NC(=O)c1cc(I)cc(I)c1O (stereo not given) | 82.6%
Cn1cnc([N+](=O)[O-])c1/C=C1\Oc2ccc(Br)cc2C1=O | 103%
Cc1cc(Cl)ccc1Nc1nc(C(F)(F)F)ccc1C(=O)N/N=C/c1c(Cl)cccc1Cl | 7.14% (active)
